# Assay results reported in article PMC7862700, “An all-to-all approach to the identification of sequence-specific readers for epigenetic DNA modifications on cytosine”.
# Tests used:
# Assay in all cases: DAPPL (digital affinity profiling via proximity ligation, sequencing); 10 mM Tris-HCl pH 7.5, 50 mM NaCl, 1 mM DTT, 4% glycerol, room temperature, 30 min; GST-TFs on glutathione beads, 16-mer random dsDNA library, 0.1% formaldehyde crosslink after washing; high values mean tight binding
# FLI1 = target: T1, FLI1 (Homo sapiens, UniProt Q01543 1-452); settings: protein: recombinant; tags: N-terminal GST; dsDNA, one strand shown
# T1 sequence: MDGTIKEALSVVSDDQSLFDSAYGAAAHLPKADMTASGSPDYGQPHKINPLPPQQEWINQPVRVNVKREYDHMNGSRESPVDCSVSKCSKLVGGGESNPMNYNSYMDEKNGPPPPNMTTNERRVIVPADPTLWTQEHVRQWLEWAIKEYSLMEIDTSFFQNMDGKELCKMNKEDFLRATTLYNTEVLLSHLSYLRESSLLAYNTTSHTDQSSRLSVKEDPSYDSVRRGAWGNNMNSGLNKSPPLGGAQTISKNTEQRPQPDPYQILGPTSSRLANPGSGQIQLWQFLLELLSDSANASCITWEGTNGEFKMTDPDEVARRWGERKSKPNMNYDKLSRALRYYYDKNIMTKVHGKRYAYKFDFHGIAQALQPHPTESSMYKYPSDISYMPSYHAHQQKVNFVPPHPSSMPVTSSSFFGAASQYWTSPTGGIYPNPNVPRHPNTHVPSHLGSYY
# Method in brief: (§1)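 Human transcription factors fused to GST were expressed in yeast, captured on glutathione beads, given DNA barcodes and pooled with a GST-only negative control. Pools were incubated with 200 nmole of a 16-mer random double-stranded DNA library in Tris/NaCl/DTT/glycerol buffer at room temperature for 30 min. They were then washed, crosslinked with 0.1% formaldehyde, proximity-ligated (BsaI/T4 ligase, 1 h, 37 °C), PCR-amplified and sequenced on an Illumina NextSeq500. Binding signal is each 6-mer's read frequency for a factor divided by its frequency for the GST control.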
# ELK1 = target: T2, ELK1 (Homo sapiens, UniProt P19419 1-428); settings: protein: recombinant; tags: N-terminal GST; dsDNA, one strand shown
# T2 sequence: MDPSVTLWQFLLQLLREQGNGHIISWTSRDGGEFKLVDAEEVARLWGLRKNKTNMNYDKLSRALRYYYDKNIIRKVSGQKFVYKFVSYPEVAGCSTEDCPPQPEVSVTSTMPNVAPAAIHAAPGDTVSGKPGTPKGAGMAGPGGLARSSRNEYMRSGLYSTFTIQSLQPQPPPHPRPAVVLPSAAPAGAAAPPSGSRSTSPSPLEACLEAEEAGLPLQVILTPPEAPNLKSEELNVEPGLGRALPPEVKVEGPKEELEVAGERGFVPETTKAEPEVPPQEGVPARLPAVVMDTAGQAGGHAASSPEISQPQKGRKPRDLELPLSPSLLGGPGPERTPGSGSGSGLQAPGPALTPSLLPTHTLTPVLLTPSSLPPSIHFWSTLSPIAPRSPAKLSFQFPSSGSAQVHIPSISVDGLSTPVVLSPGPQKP
# Method in brief: as §1
# GABPA = target: T3, GABPA (Homo sapiens, UniProt Q06546 1-454); settings: protein: recombinant; tags: N-terminal GST; dsDNA, one strand shown
# T3 sequence: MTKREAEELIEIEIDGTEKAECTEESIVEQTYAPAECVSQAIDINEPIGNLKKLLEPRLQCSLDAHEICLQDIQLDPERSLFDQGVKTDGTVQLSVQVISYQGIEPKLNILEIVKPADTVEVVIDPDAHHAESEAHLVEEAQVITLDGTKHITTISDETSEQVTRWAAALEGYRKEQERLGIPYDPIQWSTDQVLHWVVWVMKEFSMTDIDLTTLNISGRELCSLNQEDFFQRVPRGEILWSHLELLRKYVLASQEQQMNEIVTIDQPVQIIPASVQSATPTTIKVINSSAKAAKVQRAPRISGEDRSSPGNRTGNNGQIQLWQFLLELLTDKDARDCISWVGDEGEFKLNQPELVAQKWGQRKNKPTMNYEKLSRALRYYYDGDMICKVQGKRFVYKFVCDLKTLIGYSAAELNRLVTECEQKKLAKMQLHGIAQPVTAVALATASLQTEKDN
# Method in brief: as §1
# ERG = target: T4, ERG (Homo sapiens, UniProt P11308 1-479); settings: protein: recombinant; tags: N-terminal GST; dsDNA, one strand shown
# T4 sequence: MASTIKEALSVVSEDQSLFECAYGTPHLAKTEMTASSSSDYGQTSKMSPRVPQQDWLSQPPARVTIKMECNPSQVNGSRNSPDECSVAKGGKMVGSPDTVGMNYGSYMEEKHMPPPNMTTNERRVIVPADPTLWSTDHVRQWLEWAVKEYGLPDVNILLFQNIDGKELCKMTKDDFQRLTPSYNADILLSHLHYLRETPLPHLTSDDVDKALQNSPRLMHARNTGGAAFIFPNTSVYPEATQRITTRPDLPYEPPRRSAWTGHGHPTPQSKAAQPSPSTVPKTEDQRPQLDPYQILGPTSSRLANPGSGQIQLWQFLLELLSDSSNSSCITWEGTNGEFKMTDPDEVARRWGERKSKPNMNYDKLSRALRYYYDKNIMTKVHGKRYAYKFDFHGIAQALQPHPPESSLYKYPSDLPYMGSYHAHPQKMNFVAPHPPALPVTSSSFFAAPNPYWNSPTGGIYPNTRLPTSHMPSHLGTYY
# Method in brief: as §1
# ELF1 = ELF1 (Homo sapiens, UniProt P32519 1-619); settings: protein: recombinant; tags: N-terminal GST; dsDNA, one strand shown
# Method in brief: as §1
# EHF = target: T5, EHF (Homo sapiens, UniProt Q9NZC4 1-300); settings: protein: recombinant; tags: N-terminal GST; dsDNA, one strand shown
# T5 sequence: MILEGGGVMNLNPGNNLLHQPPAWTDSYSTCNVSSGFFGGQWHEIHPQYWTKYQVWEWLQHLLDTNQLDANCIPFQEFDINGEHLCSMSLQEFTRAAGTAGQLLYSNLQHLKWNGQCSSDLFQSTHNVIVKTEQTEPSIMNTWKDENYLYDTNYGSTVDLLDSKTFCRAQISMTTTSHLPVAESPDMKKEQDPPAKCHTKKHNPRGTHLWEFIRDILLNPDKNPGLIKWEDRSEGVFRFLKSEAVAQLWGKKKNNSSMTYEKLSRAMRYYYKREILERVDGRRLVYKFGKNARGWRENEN
# Method in brief: as §1
# SPI1 = SPI1 (Homo sapiens, UniProt P17947 1-270); settings: protein: recombinant; tags: N-terminal GST; dsDNA, one strand shown
# Method in brief: as §1
# SPIB = SPIB (Homo sapiens, UniProt Q01892 1-262); settings: protein: recombinant; tags: N-terminal GST; dsDNA, one strand shown
# Method in brief: as §1
# ELK3 = target: T6, ELK3 (Homo sapiens, UniProt P41970 1-407); settings: protein: recombinant; tags: N-terminal GST; dsDNA, one strand shown
# T6 sequence: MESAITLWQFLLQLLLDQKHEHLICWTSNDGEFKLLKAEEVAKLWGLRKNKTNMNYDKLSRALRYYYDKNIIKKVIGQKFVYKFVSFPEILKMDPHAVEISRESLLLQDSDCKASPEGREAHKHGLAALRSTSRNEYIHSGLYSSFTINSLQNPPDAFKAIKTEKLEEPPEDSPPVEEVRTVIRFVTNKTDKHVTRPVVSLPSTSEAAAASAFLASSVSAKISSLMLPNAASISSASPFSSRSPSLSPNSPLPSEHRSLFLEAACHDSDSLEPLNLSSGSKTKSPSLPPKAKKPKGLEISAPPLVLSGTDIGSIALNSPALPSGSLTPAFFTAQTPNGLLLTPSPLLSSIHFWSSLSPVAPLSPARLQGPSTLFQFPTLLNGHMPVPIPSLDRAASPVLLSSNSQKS
# Method in brief: as §1
# FEV = target: T7, FEV (Homo sapiens, UniProt Q99581 1-238); settings: protein: recombinant; tags: N-terminal GST; dsDNA, one strand shown
# T7 sequence: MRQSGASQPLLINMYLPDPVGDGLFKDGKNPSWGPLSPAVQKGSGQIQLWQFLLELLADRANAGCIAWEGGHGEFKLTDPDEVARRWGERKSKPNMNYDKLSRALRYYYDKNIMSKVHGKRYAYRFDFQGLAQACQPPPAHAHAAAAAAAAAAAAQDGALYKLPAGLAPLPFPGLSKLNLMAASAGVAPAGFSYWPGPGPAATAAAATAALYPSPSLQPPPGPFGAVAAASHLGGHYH
# Method in brief: as §1
# ETV5 = ETV5 (Homo sapiens, UniProt P41161 1-510); settings: protein: recombinant; tags: N-terminal GST; dsDNA, one strand shown
# Method in brief: as §1
# HSF1 = HSF1 (Homo sapiens, UniProt Q00613 1-529); settings: protein: recombinant; tags: N-terminal GST; chain copies: 3; dsDNA, one strand shown
# Method in brief: as §1
# SPIC = target: T8, SPIC (Homo sapiens, UniProt Q8N5J4 1-248); settings: protein: recombinant; tags: N-terminal GST; dsDNA, one strand shown
# T8 sequence: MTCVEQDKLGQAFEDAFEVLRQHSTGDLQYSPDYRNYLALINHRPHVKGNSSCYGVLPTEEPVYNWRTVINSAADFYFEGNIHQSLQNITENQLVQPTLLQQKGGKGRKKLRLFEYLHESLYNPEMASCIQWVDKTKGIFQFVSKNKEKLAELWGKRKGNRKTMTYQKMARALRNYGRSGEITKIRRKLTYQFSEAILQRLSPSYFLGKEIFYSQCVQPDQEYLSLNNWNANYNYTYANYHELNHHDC
# Method in brief: as §1
# ELF4 = ELF4 (Homo sapiens, UniProt Q99607 1-663); settings: protein: recombinant; tags: N-terminal GST; dsDNA, one strand shown
# Method in brief: as §1
# ELK4 = target: T9, ELK4 (Homo sapiens, UniProt P28324-2 1-405); settings: protein: recombinant; tags: N-terminal GST; dsDNA, one strand shown
# T9 sequence: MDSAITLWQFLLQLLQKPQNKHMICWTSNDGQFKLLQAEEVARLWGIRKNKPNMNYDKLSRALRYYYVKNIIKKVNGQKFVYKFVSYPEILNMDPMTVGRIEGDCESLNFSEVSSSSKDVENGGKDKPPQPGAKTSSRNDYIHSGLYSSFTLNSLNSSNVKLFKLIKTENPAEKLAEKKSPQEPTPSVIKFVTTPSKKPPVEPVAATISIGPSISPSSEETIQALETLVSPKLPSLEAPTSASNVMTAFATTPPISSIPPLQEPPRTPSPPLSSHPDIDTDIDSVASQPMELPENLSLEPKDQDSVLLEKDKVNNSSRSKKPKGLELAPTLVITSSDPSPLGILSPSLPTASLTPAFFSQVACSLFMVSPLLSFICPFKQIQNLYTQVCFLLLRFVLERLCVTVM
# Method in brief: as §1
# ETV2 = target: T10, ETV2 (Homo sapiens, UniProt O00321 1-342); settings: protein: recombinant; tags: N-terminal GST; dsDNA, one strand shown
# T10 sequence: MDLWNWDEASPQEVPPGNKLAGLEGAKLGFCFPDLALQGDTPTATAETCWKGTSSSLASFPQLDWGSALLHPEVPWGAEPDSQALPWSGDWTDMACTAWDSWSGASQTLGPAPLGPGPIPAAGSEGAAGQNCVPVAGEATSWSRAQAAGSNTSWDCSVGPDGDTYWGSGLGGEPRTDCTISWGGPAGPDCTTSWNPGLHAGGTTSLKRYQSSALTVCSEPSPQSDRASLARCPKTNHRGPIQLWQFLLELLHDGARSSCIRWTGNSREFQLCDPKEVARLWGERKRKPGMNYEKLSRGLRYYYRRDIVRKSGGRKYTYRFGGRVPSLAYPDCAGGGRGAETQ
# Method in brief: as §1
# ELF3 = target: T11, ELF3 (Homo sapiens, UniProt P78545 1-371); settings: protein: recombinant; tags: N-terminal GST; dsDNA, one strand shown
# T11 sequence: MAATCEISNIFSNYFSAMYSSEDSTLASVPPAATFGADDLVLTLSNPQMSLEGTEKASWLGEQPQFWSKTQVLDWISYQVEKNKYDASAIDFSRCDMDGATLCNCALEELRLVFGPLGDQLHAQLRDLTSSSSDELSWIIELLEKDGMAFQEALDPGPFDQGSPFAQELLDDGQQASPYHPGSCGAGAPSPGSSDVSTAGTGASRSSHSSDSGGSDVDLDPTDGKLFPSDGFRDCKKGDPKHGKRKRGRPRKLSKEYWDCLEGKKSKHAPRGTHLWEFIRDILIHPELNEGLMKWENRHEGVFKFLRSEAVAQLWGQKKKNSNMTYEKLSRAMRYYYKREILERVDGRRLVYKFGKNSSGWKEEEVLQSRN
# Method in brief: as §1
# CRX = CRX (Homo sapiens, UniProt O43186 1-299); settings: protein: recombinant; tags: N-terminal GST; dsDNA, one strand shown
# Method in brief: as §1
# ETV1 = ETV1 (Homo sapiens, UniProt P50549 1-477); settings: protein: recombinant; tags: N-terminal GST; dsDNA, one strand shown
# Method in brief: as §1
# Chain of HSF1 (Q00613 whole entry): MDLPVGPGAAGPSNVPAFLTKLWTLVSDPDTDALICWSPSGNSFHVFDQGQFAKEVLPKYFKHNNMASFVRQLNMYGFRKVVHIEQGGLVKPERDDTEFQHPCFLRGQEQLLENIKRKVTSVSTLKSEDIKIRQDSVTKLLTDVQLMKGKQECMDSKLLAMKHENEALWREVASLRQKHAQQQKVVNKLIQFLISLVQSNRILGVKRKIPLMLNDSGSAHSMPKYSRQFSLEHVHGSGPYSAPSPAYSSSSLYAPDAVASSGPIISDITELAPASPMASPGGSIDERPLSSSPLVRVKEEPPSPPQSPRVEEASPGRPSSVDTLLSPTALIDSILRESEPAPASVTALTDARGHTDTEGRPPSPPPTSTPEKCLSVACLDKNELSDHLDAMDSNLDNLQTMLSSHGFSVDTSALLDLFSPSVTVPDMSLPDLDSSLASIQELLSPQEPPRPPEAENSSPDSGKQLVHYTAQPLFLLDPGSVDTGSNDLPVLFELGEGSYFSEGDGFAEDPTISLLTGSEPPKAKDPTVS
# Chain of CRX (O43186 whole entry): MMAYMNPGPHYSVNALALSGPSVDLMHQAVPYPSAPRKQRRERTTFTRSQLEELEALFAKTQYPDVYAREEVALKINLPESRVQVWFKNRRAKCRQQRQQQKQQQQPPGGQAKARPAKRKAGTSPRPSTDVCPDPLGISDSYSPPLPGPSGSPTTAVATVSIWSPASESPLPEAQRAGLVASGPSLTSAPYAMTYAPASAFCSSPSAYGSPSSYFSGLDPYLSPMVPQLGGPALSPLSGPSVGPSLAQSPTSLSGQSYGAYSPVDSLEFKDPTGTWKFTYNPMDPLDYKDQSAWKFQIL
# Chain of ETV1 (P50549 whole entry): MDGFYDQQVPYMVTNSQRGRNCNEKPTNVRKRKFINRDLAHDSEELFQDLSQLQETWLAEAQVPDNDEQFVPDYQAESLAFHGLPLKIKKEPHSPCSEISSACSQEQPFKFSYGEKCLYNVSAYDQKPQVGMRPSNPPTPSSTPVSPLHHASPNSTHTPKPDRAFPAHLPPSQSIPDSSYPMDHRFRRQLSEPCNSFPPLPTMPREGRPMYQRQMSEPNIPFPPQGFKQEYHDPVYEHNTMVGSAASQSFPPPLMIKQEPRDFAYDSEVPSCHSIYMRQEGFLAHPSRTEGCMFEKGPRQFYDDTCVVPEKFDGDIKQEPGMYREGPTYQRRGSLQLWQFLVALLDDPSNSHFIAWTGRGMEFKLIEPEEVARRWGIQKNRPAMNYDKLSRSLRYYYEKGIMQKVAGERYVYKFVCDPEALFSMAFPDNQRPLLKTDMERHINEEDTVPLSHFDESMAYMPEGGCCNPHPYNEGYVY
# Chain of SPIB (Q01892 whole entry): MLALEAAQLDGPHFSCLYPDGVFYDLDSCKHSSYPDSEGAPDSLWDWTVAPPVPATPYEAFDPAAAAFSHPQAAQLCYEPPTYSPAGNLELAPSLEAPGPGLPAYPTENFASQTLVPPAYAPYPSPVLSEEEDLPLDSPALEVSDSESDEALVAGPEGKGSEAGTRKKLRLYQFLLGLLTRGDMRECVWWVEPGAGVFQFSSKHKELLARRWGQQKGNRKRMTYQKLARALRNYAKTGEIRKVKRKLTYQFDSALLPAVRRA
# Chain of ELF1 (P32519 whole entry): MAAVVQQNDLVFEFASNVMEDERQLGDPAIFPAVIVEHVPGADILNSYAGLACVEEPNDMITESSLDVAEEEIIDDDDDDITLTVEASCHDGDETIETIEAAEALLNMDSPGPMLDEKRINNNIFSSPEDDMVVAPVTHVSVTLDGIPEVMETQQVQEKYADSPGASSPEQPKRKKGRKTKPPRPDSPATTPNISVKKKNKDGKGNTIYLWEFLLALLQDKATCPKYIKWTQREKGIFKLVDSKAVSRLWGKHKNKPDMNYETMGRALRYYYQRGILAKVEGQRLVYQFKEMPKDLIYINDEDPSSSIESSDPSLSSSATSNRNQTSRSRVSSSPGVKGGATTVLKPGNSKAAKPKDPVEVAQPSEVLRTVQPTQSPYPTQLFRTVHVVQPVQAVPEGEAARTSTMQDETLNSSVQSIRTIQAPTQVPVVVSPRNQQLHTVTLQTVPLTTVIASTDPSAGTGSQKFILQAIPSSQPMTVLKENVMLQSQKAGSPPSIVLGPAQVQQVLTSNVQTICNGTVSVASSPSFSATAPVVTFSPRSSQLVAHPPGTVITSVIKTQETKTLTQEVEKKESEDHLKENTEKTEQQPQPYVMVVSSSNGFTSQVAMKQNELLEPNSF
# Chain of ETV5 (P41161 whole entry): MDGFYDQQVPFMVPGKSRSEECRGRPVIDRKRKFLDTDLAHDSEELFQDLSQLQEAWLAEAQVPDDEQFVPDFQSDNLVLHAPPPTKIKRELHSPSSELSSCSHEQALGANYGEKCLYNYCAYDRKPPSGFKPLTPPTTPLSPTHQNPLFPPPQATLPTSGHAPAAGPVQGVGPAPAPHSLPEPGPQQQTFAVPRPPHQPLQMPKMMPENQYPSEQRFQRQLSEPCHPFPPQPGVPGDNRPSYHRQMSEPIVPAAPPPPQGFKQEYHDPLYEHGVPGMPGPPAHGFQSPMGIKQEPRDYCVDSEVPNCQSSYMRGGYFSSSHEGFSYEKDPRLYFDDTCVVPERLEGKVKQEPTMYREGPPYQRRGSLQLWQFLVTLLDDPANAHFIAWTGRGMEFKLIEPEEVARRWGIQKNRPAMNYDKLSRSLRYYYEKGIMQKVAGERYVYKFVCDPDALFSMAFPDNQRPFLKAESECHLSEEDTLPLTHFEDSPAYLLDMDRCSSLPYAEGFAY
# Chain of ELF4 (Q99607 whole entry): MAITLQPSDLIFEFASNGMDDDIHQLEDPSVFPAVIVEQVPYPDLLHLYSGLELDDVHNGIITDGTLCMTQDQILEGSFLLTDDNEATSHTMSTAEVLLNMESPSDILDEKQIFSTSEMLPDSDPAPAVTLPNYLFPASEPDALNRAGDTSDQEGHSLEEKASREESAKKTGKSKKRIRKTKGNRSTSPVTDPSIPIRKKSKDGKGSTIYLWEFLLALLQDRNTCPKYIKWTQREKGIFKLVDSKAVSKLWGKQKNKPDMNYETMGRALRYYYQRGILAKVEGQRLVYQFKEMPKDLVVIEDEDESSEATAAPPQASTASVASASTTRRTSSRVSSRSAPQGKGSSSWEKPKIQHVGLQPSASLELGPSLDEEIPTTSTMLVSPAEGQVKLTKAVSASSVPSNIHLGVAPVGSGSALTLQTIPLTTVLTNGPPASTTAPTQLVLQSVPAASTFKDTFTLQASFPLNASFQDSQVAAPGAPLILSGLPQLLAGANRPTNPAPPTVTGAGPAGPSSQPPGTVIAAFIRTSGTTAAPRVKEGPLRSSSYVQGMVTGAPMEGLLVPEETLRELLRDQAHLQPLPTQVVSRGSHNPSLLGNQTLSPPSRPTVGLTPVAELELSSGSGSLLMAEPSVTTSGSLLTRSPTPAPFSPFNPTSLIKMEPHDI
sequence,measurement,setting,value
CGTTAA,binding signal,FLI1,"1.12 fold enrichment (6-mer frequency, TF over GST control)"
same,binding signal,ELK1,"1.17 fold enrichment (6-mer frequency, TF over GST control)"
same,binding signal,GABPA,"1.11 fold enrichment (6-mer frequency, TF over GST control)"
same,binding signal,ERG,"1.17 fold enrichment (6-mer frequency, TF over GST control)"
same,binding signal,ELF1,"1.14 fold enrichment (6-mer frequency, TF over GST control)"
same,binding signal,EHF,"1.1 fold enrichment (6-mer frequency, TF over GST control)"
same,binding signal,SPI1,"1.1 fold enrichment (6-mer frequency, TF over GST control)"
same,binding signal,SPIB,"1.13 fold enrichment (6-mer frequency, TF over GST control)"
same,binding signal,ELK3,"1.21 fold enrichment (6-mer frequency, TF over GST control)"
same,binding signal,FEV,"1.18 fold enrichment (6-mer frequency, TF over GST control)"
same,binding signal,ETV5,"1.21 fold enrichment (6-mer frequency, TF over GST control)"
same,binding signal,HSF1,"1.31 fold enrichment (6-mer frequency, TF over GST control)"
same,binding signal,SPIC,"1.34 fold enrichment (6-mer frequency, TF over GST control)"
same,binding signal,ELF4,"1.12 fold enrichment (6-mer frequency, TF over GST control)"
same,binding signal,ELK4,"1.07 fold enrichment (6-mer frequency, TF over GST control)"
same,binding signal,ETV2,"1.36 fold enrichment (6-mer frequency, TF over GST control)"
same,binding signal,ELF3,"1.27 fold enrichment (6-mer frequency, TF over GST control)"
same,binding signal,CRX,"1.7 fold enrichment (6-mer frequency, TF over GST control)"
same,binding signal,ETV1,"1.09 fold enrichment (6-mer frequency, TF over GST control)"
